Of roughly 8,800 targets only a part is listed; those with a hit were picked by preference. About 0.5% of all pairs of compound and target were hits. Values without a mark were called inactive.
Experiments:
Test in all cases: log2 fold change, soluble protein after heating vs DMSO (PISA); higher = thermal stabilisation; K562 lysate, 10 uM; active = over 0.2 and 3.5 SD of the protein, either way, in both replicates (recomputed)
[1] = compound: C=CC(=O)N1CCC[C@@H](n2nc(-c3ccc(Oc4ccccc4)cc3)c3c(N)ncnc32)C1 [ibrutinib]
Method in brief: (§1)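 Log-two fold change in thermal stability relative to solvent controls is reported from duplicates. For each sample, crude K562 extract from dounce-homogenised pellets in PBS pH 7.4 with 1 mM MgCl2, at 1 mg/mL protein, was treated with 10 μM compound for 30 min. Aliquots heated for 3 min across 48°C-58°C were pooled, brought to 0.5% NP-40 at 4°C and cleared at 21,000xg for 90 min. The supernatant was quantified by TMTpro 16plex LC-MS/MS with channel sums equalised.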

[2] = compound: CC(=O)c1cnc2ccc(-c3cc(Cl)c(O)c(Cl)c3)nc2c1N[C@H]1CC[C@H](CN(C)C)CC1
Method in brief: as §1

[3] = compound: CC(C)(C)Cn1c(N)nc2ccc(-c3[nH]c(C(C)(C)C)nc3-c3ccc(F)cc3)nc21 [ralimetinib]
Method in brief: as §1

[4] = compound: CC(C)(O)CC(=O)NCCn1ccc2ncnc(Nc3ccc(Oc4cccc(C(F)(F)F)c4)c(Cl)c3)c21
Method in brief: as §1

[5] = compound: CC(C)C1=C2N=C(C=C(N2N=C1)NCC3=CC=CC=C3)NCCCCCCN
Method in brief: as §1

[6] = compound: CC1=C(C(CC(=O)N1)C2=CC=C(C=C2)C(F)(F)F)C(=O)NC3=C(C=C4C(=C3)C=NN4)F
Method in brief: as §1

[7] = compound: CC1=C(C2=C(C=C1)C(=O)C3=CC=CC=C3N2CCCN)C
Method in brief: as §1

[8] = compound: CC1=C(C=C(C=C1)NC(=O)C2=CC(=CC=C2)C(C)(C)C#N)NC3=CC4=C(C=C3)N=CN(C4=O)C
Method in brief: as §1

[9] = compound: CC1=C(C=C(C=C1)NC(=O)C2=CC(=CC=C2)N(C)C)NC(=O)C3=CC=C(C=C3)O
Method in brief: as §1

[10] = compound: CC1=CC=C(C=C1)SC2=C3C=C(SC3=CN=C2)C(=O)N
Method in brief: as §1

[11] = compound: CCCS(=O)(=O)Nc1ccc(F)c(C(=O)c2c[nH]c3ncc(-c4ccc(Cl)cc4)cc23)c1F [vemurafenib]
Method in brief: as §1

[12] = compound: CCCS(=O)(=O)Nc1ccc(F)c(C(=O)c2c[nH]c3ncc(Cl)cc23)c1F
Method in brief: as §1

[13] = compound: CCN(CCCOc1ccc2c(Nc3cc(CC(=O)Nc4cccc(F)c4)[nH]n3)ncnc2c1)CCOP(=O)(O)O [barasertib]
Method in brief: as §1

[14] = compound: CC[C@@H]1C(=O)N(C)c2cnc(Nc3ccc(C(=O)NC4CCN(C)CC4)cc3OC)nc2N1C1CCCC1
Method in brief: as §1

[15] = compound: CC[C@@H]1C(=O)N(C)c2cnc(Nc3ccc(C(=O)N[C@H]4CC[C@H](N5CCN(CC6CC6)CC5)CC4)cc3OC)nc2N1C(C)C [volasertib]
Method in brief: as §1

[16] = compound: CCn1c(C(=O)N(C2CC2)C2CC2)cc2c3c(ncn3C)c(Nc3cc(C)n(C)n3)nc21
Method in brief: as §1

[17] = compound: CCn1cc(-c2ccnc3[nH]c(-c4cccc(CN(C)C)c4)cc23)c(-c2ccc(NC(=O)N(C)C)cc2)n1
Method in brief: as §1

[18] = compound: CN1CCC(CNc2ccc3ncc(-c4cccc(OC(F)(F)F)c4)n3n2)CC1
Method in brief: as §1

[19] = compound: CN1CCN(CCOc2cc(OC3CCOCC3)c3c(Nc4c(Cl)ccc5c4OCO5)ncnc3c2)CC1 [saracatinib]
Method in brief: as §1

[20] = compound: CN1CCN(c2nc(C3=C(c4c[nH]c5ccccc45)C(=O)NC3=O)c3ccccc3n2)CC1 [sotrastaurin]
Method in brief: as §1

UniProt Q9Y4R8, sequence (Q9Y4R8 whole entry, looked up): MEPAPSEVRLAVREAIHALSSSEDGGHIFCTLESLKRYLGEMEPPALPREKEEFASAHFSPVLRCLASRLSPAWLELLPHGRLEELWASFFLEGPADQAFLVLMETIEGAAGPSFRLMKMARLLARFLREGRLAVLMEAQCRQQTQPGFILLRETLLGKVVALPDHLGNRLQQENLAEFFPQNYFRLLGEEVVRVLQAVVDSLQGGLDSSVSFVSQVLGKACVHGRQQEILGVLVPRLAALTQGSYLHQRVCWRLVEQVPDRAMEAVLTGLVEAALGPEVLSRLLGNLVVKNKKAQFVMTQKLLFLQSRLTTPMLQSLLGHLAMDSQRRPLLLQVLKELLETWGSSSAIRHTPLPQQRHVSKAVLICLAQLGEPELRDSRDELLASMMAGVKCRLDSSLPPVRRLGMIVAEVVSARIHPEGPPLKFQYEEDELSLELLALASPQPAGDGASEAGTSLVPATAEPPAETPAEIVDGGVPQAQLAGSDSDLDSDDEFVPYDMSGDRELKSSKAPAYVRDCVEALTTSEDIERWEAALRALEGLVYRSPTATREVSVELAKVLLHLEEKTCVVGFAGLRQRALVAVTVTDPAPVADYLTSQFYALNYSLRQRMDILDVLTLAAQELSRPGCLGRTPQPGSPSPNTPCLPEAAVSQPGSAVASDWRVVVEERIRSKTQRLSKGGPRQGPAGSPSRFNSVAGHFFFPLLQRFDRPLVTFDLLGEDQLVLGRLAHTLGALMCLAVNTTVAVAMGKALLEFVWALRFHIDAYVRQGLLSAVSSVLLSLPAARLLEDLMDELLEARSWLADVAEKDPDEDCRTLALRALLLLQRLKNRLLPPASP
UniProt Q8WVT3, sequence (Q8WVT3 whole entry, looked up): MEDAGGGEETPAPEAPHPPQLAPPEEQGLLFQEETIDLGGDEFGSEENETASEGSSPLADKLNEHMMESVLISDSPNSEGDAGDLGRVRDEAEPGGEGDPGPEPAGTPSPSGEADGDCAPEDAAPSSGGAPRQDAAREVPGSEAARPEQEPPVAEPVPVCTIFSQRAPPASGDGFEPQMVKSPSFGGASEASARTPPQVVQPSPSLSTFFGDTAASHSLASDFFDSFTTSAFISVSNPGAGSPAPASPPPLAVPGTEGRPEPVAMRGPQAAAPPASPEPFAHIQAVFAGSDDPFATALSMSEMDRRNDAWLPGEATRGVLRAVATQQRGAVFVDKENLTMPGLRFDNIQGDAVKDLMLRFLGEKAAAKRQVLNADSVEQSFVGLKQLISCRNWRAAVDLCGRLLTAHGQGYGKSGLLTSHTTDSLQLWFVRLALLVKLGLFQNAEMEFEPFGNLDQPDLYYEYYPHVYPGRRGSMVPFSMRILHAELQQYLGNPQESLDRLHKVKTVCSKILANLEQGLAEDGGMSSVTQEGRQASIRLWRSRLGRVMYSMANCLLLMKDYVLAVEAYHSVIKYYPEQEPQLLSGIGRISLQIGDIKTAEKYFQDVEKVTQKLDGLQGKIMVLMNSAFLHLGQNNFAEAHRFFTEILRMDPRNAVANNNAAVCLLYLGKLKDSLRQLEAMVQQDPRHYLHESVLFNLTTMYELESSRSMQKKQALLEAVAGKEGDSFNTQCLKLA
UniProt Q9NUQ7, sequence (Q9NUQ7 whole entry, looked up): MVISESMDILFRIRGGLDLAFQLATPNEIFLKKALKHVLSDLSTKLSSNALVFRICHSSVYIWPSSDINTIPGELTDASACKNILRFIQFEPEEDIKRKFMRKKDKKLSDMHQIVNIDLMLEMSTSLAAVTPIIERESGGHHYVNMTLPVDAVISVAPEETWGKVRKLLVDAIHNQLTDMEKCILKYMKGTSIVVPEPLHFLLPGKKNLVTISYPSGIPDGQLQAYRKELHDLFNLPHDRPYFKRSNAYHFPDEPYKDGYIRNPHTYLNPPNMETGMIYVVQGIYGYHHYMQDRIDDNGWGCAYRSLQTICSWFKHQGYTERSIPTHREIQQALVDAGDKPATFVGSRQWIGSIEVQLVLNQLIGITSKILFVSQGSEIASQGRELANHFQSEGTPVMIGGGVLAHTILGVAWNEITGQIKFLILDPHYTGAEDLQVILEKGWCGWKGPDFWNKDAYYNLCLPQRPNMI
UniProt Q9H892, sequence (Q9H892 whole entry, looked up): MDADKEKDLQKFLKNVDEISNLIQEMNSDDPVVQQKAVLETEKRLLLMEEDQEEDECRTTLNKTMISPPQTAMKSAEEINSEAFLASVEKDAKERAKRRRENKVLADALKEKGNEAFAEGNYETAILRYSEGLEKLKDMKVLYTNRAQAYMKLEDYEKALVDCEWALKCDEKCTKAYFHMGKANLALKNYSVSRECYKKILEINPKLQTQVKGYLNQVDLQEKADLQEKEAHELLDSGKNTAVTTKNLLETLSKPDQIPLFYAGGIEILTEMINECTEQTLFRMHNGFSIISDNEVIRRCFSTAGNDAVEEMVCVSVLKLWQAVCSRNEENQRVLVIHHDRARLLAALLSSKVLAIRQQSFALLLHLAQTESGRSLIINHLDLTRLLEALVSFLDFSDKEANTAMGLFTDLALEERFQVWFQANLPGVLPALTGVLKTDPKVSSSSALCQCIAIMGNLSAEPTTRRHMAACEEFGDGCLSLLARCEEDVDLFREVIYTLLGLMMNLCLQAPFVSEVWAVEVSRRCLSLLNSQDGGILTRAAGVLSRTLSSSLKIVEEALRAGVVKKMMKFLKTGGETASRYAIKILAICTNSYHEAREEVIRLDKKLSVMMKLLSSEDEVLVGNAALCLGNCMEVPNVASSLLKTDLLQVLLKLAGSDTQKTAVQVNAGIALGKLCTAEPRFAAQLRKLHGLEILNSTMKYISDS
UniProt Q14166, sequence (Q14166 whole entry, looked up): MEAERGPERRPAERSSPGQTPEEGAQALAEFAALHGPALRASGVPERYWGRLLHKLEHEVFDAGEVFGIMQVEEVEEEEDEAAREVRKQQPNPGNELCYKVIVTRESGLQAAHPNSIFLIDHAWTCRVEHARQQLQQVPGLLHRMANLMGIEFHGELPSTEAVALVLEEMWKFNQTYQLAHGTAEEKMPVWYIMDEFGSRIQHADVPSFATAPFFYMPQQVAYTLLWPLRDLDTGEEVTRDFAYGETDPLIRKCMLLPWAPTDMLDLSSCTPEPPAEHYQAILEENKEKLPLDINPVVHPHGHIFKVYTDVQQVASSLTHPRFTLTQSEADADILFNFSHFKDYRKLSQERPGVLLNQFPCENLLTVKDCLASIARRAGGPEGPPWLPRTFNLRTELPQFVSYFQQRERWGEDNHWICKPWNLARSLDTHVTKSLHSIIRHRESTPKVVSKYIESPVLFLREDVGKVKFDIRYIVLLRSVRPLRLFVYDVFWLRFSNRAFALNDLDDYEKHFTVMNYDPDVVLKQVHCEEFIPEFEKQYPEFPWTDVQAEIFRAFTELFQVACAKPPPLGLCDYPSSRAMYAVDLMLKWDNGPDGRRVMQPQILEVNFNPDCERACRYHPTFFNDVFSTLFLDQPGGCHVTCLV
UniProt P07437, sequence (P07437 whole entry, looked up): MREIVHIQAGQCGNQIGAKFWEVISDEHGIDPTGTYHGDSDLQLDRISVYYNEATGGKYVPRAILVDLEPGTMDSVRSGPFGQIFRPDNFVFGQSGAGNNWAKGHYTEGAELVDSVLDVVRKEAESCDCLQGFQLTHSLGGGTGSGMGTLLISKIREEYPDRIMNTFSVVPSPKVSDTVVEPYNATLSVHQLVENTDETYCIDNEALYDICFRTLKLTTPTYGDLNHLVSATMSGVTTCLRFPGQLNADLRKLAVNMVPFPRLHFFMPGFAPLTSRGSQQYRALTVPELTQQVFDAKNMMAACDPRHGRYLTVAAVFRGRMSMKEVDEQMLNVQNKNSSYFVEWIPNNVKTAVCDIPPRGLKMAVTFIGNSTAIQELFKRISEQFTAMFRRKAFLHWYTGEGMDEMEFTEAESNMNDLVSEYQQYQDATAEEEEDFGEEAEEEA
UniProt P04818, sequence (P04818 whole entry, looked up): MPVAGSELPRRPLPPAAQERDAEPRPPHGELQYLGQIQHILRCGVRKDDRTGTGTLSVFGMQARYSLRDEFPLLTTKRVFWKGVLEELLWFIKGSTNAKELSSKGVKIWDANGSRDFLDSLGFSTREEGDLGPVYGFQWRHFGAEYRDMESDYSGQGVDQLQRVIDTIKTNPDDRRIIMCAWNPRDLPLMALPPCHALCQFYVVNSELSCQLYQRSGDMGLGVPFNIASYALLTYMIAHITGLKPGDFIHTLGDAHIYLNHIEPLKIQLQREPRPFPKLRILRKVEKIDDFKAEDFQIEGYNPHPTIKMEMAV
UniProt Q5JUR7, sequence (Q5JUR7 whole entry, looked up): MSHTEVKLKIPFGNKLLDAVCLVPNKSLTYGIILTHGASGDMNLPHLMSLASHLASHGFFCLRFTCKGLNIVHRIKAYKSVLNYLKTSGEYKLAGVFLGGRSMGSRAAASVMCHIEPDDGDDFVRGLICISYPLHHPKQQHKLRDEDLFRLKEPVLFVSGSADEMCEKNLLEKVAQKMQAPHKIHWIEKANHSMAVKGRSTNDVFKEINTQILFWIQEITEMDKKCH
UniProt P06753, sequence (P06753 whole entry, looked up): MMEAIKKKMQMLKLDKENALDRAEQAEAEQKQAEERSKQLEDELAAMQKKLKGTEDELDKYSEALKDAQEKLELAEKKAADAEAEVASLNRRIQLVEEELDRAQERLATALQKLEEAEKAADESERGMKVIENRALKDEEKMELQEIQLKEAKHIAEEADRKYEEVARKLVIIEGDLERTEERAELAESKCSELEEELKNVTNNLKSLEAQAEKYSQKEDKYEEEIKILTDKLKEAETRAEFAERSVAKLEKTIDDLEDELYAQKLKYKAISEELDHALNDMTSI
UniProt Q15628, sequence (Q15628 whole entry, looked up): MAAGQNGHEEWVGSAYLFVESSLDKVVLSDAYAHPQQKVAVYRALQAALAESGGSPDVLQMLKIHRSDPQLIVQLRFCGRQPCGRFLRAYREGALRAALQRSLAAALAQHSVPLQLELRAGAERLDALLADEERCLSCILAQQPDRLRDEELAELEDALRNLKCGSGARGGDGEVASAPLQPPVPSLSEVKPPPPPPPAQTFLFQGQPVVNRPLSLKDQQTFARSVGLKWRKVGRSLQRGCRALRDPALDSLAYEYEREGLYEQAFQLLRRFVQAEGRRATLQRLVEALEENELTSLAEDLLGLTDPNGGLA

Row | Target | log2 fold change [1] | log2 fold change [2] | log2 fold change [3] | log2 fold change [4] | log2 fold change [5] | log2 fold change [6] | log2 fold change [7] | log2 fold change [8] | log2 fold change [9] | log2 fold change [10] | log2 fold change [11] | log2 fold change [12] | log2 fold change [13] | log2 fold change [14] | log2 fold change [15] | log2 fold change [16] | log2 fold change [17] | log2 fold change [18] | log2 fold change [19] | log2 fold change [20]
1 | TELO2 (UniProt Q9Y4R8) | -0.023 | 0 | 0.019 | -0.052 | 0.002 | 0.029 | -0.015 | 0.006 | 0.014 | 0.017 | 0.063 | 0 | 0.088 | -0.073 | -0.071 | 0.048 | -0.017 | -0.043 | 0 | 0.037
2 | TYMS (UniProt P04818) | -0.041 | -0.017 | 0.014 | 0.029 | 0.01 | 0.001 | 0.043 | -0.005 | -0.001 | -0.022 | -0.009 | 0.006 | 0.022 | -0.053 | -0.041 | -0.004 | -0.035 | -0.064 | 0 | 0.008
3 | TUBGCP4 (UniProt Q9UGJ1) | 0 | -0.051 | 0.052 | -0.037 | 0 | 0.021 | -0.048 | -0.002 | 0.05 | 0.043 | 0.088 | 0.028 | 0.116 | 0.039 | -0.027 | 0.026 | 0.013 | -0.077 | 0.025 | 0.109
4 | UFSP2 (UniProt Q9NUQ7) | 0.004 | -0.005 | 0.023 | -0.004 | -0.023 | 0.01 | 0.005 | -0.036 | -0.003 | -0.006 | 0.074 | -0.018 | -0.019 | 0.072 | -0.071 | 0.016 | -0.011 | 0.002 | 0.036 | 0.018
5 | TTLL12 (UniProt Q14166) | -0.018 | 0.003 | 0.026 | 0.005 | 0.044 | -0.026 | -0.032 | -0.008 | 0.031 | 0.012 | 0.016 | 0.007 | -0.001 | -0.07 | -0.07 | 0.019 | -0.033 | 0.009 | 0.004 | 0.022
6 | TPD52L2 isoform 7 (UniProt O43399) | -0.016 | 0.017 | -0.013 | 0.01 | -0.013 | 0.023 | -0.024 | 0.007 | -0.006 | -0.001 | -0.02 | -0.033 | 0.045 | 0.048 | 0.017 | 0.011 | -0.14 | 0.207 | 0.003 | 0.034
7 | TRAPPC12 (UniProt Q8WVT3) | 0.001 | -0.011 | 0.064 | 0.02 | -0.014 | -0.022 | -0.003 | 0.008 | -0.001 | 0.009 | 0.039 | -0.001 | -0.007 | 0.047 | -0.083 | -0.03 | -0.027 | -0.009 | 0.028 | -0.003
8 | TRADD (UniProt Q15628) | 0.013 | 0.017 | -0.005 | -0.012 | -0.018 | -0.015 | -0.001 | 0.017 | 0.021 | 0.019 | -0.611 (active) | 0.052 | -0.002 | 0.07 | -0.023 | 0.065 | 0.014 | 0.001 | 0.011 | -0.023
9 | TTC12 isoform 2 (UniProt Q9H892) | -0.002 | -0.073 | 0.053 | 0.128 | -0.032 | -0.049 | -0.042 | 0.037 | -0.14 | -0.003 | 0.025 | 0.061 | 0.053 | -0.049 | 0.063 | -0.121 | -0.208 | 0.079 | 0.038 | -0.055
10 | TEX30 (UniProt Q5JUR7) | 0.17 | 0.003 | 0.047 | -0.053 | -0.045 | -0.033 | 0.016 | -0.027 | 0.019 | 0.019 | 0.008 | 0.033 | 0.109 | -0.077 | -0.051 | 0.005 | -0.301 | 0.088 | -0.011 | -0.023
11 | TPM3 (UniProt P06753) | 0.009 | -0.001 | -0.028 | 0.022 | 0.013 | -0.028 | 0.013 | -0.038 | -0.016 | -0.007 | -0.008 | 0.009 | -0.02 | 0.043 | 0.021 | 0.013 | 0.182 | -0.062 | -0.011 | -0.031
12 | TTF2 (UniProt Q9UNY4) | 0.003 | -0.121 | 0.035 | -0.006 | -0.02 | 0.037 | -0.084 | -0.058 | -0.018 | -0.115 | 0.008 | 0.037 | 0.027 | -0.028 | 0.022 | 0.003 | -0.003 | -0.026 | 0.025 | 0.024
13 | TESC (UniProt Q96BS2) | 0.065 | -0.029 | 0.005 | 0.056 | -0.055 | 0.043 | 0.015 | 0 | -0.013 | -0.077 | 0.045 | 0.029 | 0.291 (active) | 0.047 | 0.036 | -0.004 | 0.109 | -0.023 | 0.063 | 0.012
14 | TUBB (UniProt P07437) | -0.013 | 0.011 | 0.038 | -0.009 | 0.037 | 0.049 | 0.003 | 0.007 | 0.014 | 0.009 | 0.018 | 0.003 | -0.051 | -0.02 | -0.063 | -0.017 | -0.041 | 0.004 | 0.029 | 0.017
15 | TTI1 (UniProt O43156) | 0 | 0.014 | 0.018 | -0.049 | -0.029 | 0.013 | 0.02 | 0.068 | -0.009 | 0.026 | 0.006 | -0.012 | 0.055 | -0.093 | -0.026 | 0.006 | -0.074 | 0.019 | -0.003 | 0.006
16 | TPP2 (UniProt Q5VZU9) | 0.073 | -0.025 | -0.018 | 0.046 | -0.041 | 0.056 | 0.018 | -0.049 | -0.017 | 0.061 | 0.003 | 0.061 | -0.002 | 0.014 | 0.003 | -0.005 | -0.147 | 0.088 | -0.022 | 0.044
